Compound activity: PubChem, National Center for Advancing Translational Sciences (NCATS)
Sampled rows, rich in hits. Any-hit rate of the full collection: about 17%.
ATXN viability: Viability Counterscreen for Primary qHTS for Inhibitors of ATXN expression. S2 cells (HEK-293 line with an ATXN2-luciferase reporter) viability, CellTiter-Fluor protease fluorescence, 24 h. Potency, µM (titrated, usually from 56.7 µM), usual class: cytotoxic. hit rate 0.49% among 400,000; also: nearly all actives have a fitted effect of over 40% in size
TGFb inhibitor: qHTS for Inhibitors of TGF-b. HepG2 CAGA-GFP TGF-b/SMAD3 reporter, GFP fluorescence, 18 h; TGF-beta stimulated, 500 pg/mL final. Potency, µM (top dose mostly 46.1 µM), for inactives: at the top dose activity, negative = inhibition, most hits filed as inhibitors. hit rate 1.2% among 410,000; also: % is scaled to controls: 0 for no effect and ±100 for the full control effect; nearly all actives have a fitted effect of over 65% in size
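First, reporter cells (HEPG2 CAGA-GFP) rested 2 h at 37 degrees C. Next, compounds were pinned in and TGF-beta added to 500 pg/mL final. After 18 h, GFP was imaged per cell and summed per well.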
DT40 TDP1 no CPT: qHTS for Inhibitors of human tyrosyl-DNA phosphodiesterase 1 (TDP1): qHTS in cells in absence of CPT | DT40 Tdp1-/- hTDP1 cells, no CPT, ATP luminescence, 48 h | Potency, µM (series often up to 46.2 µM), for the others: at the top dose activity change, negative = growth inhibition, hits mostly inhibitors | hit rate 15% among 420,000; also: % is scaled to controls: 0 for no effect and ±100 for the full control effect; nearly all actives have a fitted effect of over 55% in size
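A cellular qHTS used chicken DT40 cells lacking endogenous Tdp1 but carrying stably transfected human TDP1. Compounds were applied without camptothecin, and cell growth kinetics were judged by ATP-dependent luminescence after ≥48 hr.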
ATXN2 expr inh: Primary qHTS for Inhibitors of ATXN expression; HEK-293 ATXN2-luciferase reporter, luminescence, 24 h; Potency, µM (top dose mostly 57 µM), for inactives: at the top dose activity change, negative = inhibition, usual class: inhibitors; hit rate 0.72% among 360,000; also: % is scaled to controls: 0 for no effect and ±100 for the full control effect; nearly all actives have a fitted effect of over 55% in size
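ATXN2-luciferase reporter cells (luciferase flanked by upstream and downstream ATXN2 gene portions) were treated 24 h at 37 °C with compounds at up to 57 uM. SteadyGlo luminescence gave expression; GF-AFC fluorescence gave viability.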
HepG2 viability: qHTS for Inhibitors of TGF-b: Cytotox Counterscreen; HepG2 CAGA-GFP viability, ATP luminescence, 18 h; Potency, µM (doses to about 46.1 µM), without a hit: at the highest dose activity change, negative = cytotoxicity, usual class: cytotoxic; hit rate 0.76% among 410,000
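CellTiter-Glo luminescence gave cytotoxicity after 18 hours at 37 degrees C. The cells were HepG2 CAGA-GFP in 1% FBS DMEM, stimulated with 500 pg/mL TGF-beta after compound addition. %Activity was normalised to no-cell wells (complete cell-killing) and DMSO (no toxicity), and curves were fitted and classified.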
DT40 TDP1 CPT: qHTS for Inhibitors of human tyrosyl-DNA phosphodiesterase 1 (TDP1): qHTS in cells in presence of CPT; chicken DT40 Tdp1-/-;hTDP1 cells + 20 nM CPT, ATP luminescence, 48 h; hit rate 12% among 420,000; Potency, µM (doses to about 46.2 µM), for inactives: at the top dose activity change, negative = growth inhibition, actives largely listed as inhibitors; also: % is scaled to controls: 0 for no effect and ±100 for the full control effect; nearly all actives have a fitted effect of over 55% in size
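Cell growth measured by CellTiter-Glo luminescence after a minimum 48 h, 37 C compound exposure with 20 nM CPT in Tdp1-knockout DT40 cells stably expressing hTDP1, seeded 400/well; qHTS titration format.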
Active calls of the source: *; i = inactive; ? = inconclusive; / = no result shown; [ ] = remark or other dose. Calls follow the shape of the dose curve; as a rule, active = well fitted curve in the direction sought with a large enough effect; inconclusive = small, poorly fitted or top-dose-only effect, or another doubt; inactive = no such curve, though single readings can be large; an effect the other way counts as inactive or inconclusive. Potency is read from the fitted curve at half-maximal effect.

SMILES	ATXN viability	TGFb inhibitor	DT40 TDP1 no CPT	ATXN2 expr inh	HepG2 viability	DT40 TDP1 CPT
COc1ccccc1CCn1cnc2c3cc(C)ccc3n(C)c2c1=O	i	-2%	12µM*	-8%	-37%	18µM*
COc1ccc(NC(=O)c2c(-c3ccccc3)noc2C)c(OC)c1	i	-3%	-29%	4%	0%	-28%
CC(=O)N1CCc2cc(Br)cc(S(=O)(=O)CCC(=O)N3CCN(c4ccccc4)CC3)c21	i	-14%	-4%	9%	-6%	2%
CC(C(=O)N(C)c1ccccc1)N1CCN(C(=O)c2ccccc2)CC1 (stereo unspecified)	i	22%	-12%	-4%	-22%	16%
CC(=O)c1c(C)[nH]c(C(=O)OCCOc2ccccc2)c1C	i	?	9.2µM*	-21%	-4%	?
CCOc1ccc2oc(C(=O)N3CCN(c4ccccn4)CC3)c(C)c2c1	i	-9%	-27%	8%	-9%	-27%
COc1cccc(NC(=O)C2CCC(CNS(=O)(=O)c3cccc4cccnc34)CC2)c1 (stereo unspecified)	i	-5%	?	2%	-14%	6%
O=C(Nc1ccc2nc(-c3ccccc3)[nH]c2c1)c1cccs1	i	?	13µM*	29%	-54%	26µM*
Cc1occc1C(=O)Nc1cccc(-c2nc(CNC(=O)c3ccc4ccccc4n3)c(C)o2)c1	?	/	6.5µM*	/	/	8.2µM*
Cc1ccccc1C(=O)c1cccn1CC(=O)NCCCN1CC(C)CC(C)C1 (stereo unspecified)	i	8%	3%	-2%	-28%	-30%
Cc1ccc(-c2c3c([nH]c(=S)c2C#N)CCCC3)o1	i	-14%	?	-7%	-17%	23µM*
CC(C)(C)c1ccc(C(=O)Nc2cccc([N+](=O)[O-])c2)cc1	?	?	18µM*	-28%	-38%	16µM*
O=C(N/C(=C\c1ccc(F)cc1)C(=O)N1CCOCC1)c1ccccc1	i	-2%	5%	-27%	-3%	21%
Cc1cc(-c2ccccc2)nc(N/N=C/c2ccc(N(C)C)cc2)n1	i	?	15µM*	/	-23%	?
COc1ccc(S(=O)(=O)Nc2cccc(S(=O)(=O)N3CCCCCC3)c2)cc1	i	-17%	?	3%	12%	-6%
Nc1nc(Cl)cc(N2CCC(c3cc(-c4ccc(Cl)cc4Cl)n[nH]3)CC2)n1	?	?	4.1µM*	?	-110%	4.1µM*
O=C(NCCC1=CCCCC1)c1ccc2c(c1)sc1nc(-c3ccc(F)cc3)cn12	/	-22%	?	/	2%	-16%
Cc1ccc(NC(=O)Nc2nnc(-c3ccccc3)o2)cc1	i	0%	2%	-1%[11.3 µM]	13%	8%
COC(=O)c1ccccc1-c1cc(C)cc2c1OC(CNC(=O)c1cc(C)n(C)n1)C2 (stereo unspecified)	i	/	?	/	/	8%[9.04 µM]
CCc1ccc(CNc2ncnc3onc(-c4ccc(Cl)cc4)c23)cc1	i	-7%	16µM*	5%	-5%	-17%
COc1ccc(C(=O)OCn2nnc3ccccc3c2=O)cc1	i	19%	?	-17%	2%	3%
CCN(CC)/[N+]([O-])=N/OCOC(=O)c1ccccc1OC(C)=O	/	-9%	/	/	6%	/
CCCS(=O)(=O)NC(=O)C1(C)CCN(C(=O)Cc2ccc(OC)cc2)C1 (stereo unspecified)	i	20%	-7%	14%	5%	-11%
COc1ccccc1N1CCN(C(c2cccs2)C(C)NC(=O)c2cccnc2)CC1 (stereo unspecified)	i	-4%	?	-11%	9%	?
CCCN1C(C(=O)c2ccccc2)=C(OC(=O)C(C)(C)C)c2ccccc2S1(=O)=O	/	?	5.2µM*	/	-59%	4.1µM*
SMILES	ATXN viability	TGFb inhibitor	DT40 TDP1 no CPT	ATXN2 expr inh	HepG2 viability	DT40 TDP1 CPT
COc1cc(NC(=O)Cn2c(=O)oc3cc(S(=O)(=O)N4CCCCCC4)ccc32)cc(OC)c1	/	?	21µM*	/	-14%	15µM*
COc1ccc(Nc2cc(C(=O)NCCCN3CCN(c4ccc(OC)cc4)CC3)c3ccccc3n2)cc1	/	-21%	8.2µM*	/	-49%	8.2µM*
O=C(CSc1ccccc1F)NC(=O)NC1CCCC1	i	5%	?	/	5%	?
Oc1ccc(Nc2ccc3ccccc3c2)cc1	i	-5%	23µM*	-4%	-2%	18µM*
COc1cccc(N(C(=O)CCl)C(C(=O)NCCc2ccccc2)c2cccs2)c1 (stereo unspecified)	32µM*	13µM*	4.6µM*	?	-106%	4.1µM*
O=C1NC[C@@H](Cc2ccc(O)cc2)N(CCc2cccc3ccccc23)C1=O	i	-2%	-13%	1%	-8%	-2%
O=C(CCSc1ccccc1Cl)Nc1cccc([N+](=O)[O-])c1	i	?	?	/	-30%	-10%
CCCNc1nc(-c2cc(-c3ccc(Cl)cc3)on2)cc(C(C)C)n1	i	-12%	?	-7%	-1%	-3%
FC(F)(F)c1ccccc1-c1nccc(N2CCNCC2)n1	/	/	3%	/	/	-5%
CSc1ccc(C2c3c(oc4cc(C)cc(C)c4c3=O)C(=O)N2CCO)cc1 (stereo unspecified)	i	-4%	23µM*	16%	-1%	?
COc1ccccc1N(CC(=O)N1CCN(Cc2ccccc2)CC1)S(=O)(=O)c1ccccc1	?	-18%	16µM*	/	-1%	23µM*
CCC(c1nnnn1Cc1ccccc1)N1CCN(C/C=C/c2ccccc2)CC1 (stereo unspecified)	?	?	15µM*	-17%	1%	?
CCOC(=O)N1CCN(c2nc(-c3cccc(OC)c3)cc(C(F)(F)F)n2)CC1	i	10%	21µM*	-19%	-19%	?
COc1ccc(NC(=O)N2CCc3c([nH]c4ccc(OC)cc34)C2c2ccc(OC)cc2)cc1 (stereo unspecified)	?	-16%	21µM*	228%	-13%	?
COc1ccccc1NS(=O)(=O)c1ccc(C(=O)N2CCN(c3ccccn3)CC2)cc1	i	-14%	13µM*	-25%	-5%	23µM*
Fc1ccc(-c2c[nH]c(=S)n2Cc2ccccc2)cc1	i	-18%	?	-1%	-40%	21µM*
CCOc1ccc(CCNC(=O)CCCn2nc(C)c3sc4ccccc4c3c2=O)cc1OCC	/	-1%	18µM*	/	-8%	23µM*
NC(=O)c1nnsc1-c1ccco1	i	-1%	-18%	3%	-4%	-6%
